Reference: article PMC7862700, “An all-to-all approach to the identification of sequence-specific readers for epigenetic DNA modifications on cytosine”

Key:
Assay in all cases: DAPPL (digital affinity profiling via proximity ligation, sequencing); 10 mM Tris-HCl pH 7.5, 50 mM NaCl, 1 mM DTT, 4% glycerol, room temperature, 30 min; GST-TFs on glutathione beads, 16-mer random dsDNA library, 0.1% formaldehyde crosslink after washing; high values mean tight binding
Conditions in all cases: protein: recombinant; tags: N-terminal GST; dsDNA, one strand shown
[1] = target: T1, FLI1 (Homo sapiens, UniProt Q01543 1-452)
T1 sequence: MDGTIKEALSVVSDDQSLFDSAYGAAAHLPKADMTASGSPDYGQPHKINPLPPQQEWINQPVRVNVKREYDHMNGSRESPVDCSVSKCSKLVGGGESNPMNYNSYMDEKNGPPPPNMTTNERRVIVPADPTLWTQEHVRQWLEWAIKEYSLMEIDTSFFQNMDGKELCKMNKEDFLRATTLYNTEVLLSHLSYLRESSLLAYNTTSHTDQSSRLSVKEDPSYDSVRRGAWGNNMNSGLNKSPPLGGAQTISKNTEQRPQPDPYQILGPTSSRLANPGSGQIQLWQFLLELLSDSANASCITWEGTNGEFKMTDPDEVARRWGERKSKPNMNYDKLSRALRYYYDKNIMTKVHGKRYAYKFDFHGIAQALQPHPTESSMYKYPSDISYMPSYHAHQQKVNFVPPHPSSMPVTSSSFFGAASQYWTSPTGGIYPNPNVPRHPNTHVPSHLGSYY
Method in brief: (§1)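 After expression in yeast as GST fusions, human transcription factors were bound to glutathione beads, DNA-barcoded and mixed with a tag-only sample. The pools were incubated with 200 nmole of a 16-mer random double-stranded DNA library in Tris/NaCl/DTT/glycerol buffer (30 min, room temperature), washed and crosslinked with 0.1% formaldehyde. Proximity ligation with BsaI/T4 ligase ran for 1 h at 37 °C, before PCR amplification and sequencing on an Illumina NextSeq500. Binding signal is a hexamer's read frequency for a factor divided by its frequency for the tag-only sample.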

[2] = target: T2, ELK1 (Homo sapiens, UniProt P19419 1-428)
T2 sequence: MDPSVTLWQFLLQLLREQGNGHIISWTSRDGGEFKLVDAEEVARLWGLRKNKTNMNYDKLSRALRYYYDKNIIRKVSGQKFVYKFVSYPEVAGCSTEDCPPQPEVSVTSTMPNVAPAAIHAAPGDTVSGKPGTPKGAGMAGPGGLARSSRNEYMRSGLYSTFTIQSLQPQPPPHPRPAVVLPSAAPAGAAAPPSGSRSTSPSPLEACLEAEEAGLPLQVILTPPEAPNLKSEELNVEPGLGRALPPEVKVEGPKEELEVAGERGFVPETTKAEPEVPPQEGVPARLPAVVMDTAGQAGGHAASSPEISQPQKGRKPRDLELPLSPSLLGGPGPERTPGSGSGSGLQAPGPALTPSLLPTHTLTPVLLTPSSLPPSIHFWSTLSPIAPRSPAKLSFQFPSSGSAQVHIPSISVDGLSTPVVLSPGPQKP
Method in brief: as §1

[3] = target: T3, GABPA (Homo sapiens, UniProt Q06546 1-454)
T3 sequence: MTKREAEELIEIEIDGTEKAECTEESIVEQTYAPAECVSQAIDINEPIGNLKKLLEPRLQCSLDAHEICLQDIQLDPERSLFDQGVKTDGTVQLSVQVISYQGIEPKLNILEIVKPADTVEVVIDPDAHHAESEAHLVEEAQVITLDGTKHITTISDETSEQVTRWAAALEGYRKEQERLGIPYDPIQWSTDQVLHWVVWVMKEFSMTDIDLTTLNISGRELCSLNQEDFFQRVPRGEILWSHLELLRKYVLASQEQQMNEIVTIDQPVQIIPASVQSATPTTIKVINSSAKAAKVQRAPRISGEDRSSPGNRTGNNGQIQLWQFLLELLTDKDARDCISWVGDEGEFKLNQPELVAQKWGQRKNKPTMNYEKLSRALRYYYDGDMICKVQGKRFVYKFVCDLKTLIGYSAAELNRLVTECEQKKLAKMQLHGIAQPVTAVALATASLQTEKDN
Method in brief: as §1

[4] = target: T4, ERG (Homo sapiens, UniProt P11308 1-479)
T4 sequence: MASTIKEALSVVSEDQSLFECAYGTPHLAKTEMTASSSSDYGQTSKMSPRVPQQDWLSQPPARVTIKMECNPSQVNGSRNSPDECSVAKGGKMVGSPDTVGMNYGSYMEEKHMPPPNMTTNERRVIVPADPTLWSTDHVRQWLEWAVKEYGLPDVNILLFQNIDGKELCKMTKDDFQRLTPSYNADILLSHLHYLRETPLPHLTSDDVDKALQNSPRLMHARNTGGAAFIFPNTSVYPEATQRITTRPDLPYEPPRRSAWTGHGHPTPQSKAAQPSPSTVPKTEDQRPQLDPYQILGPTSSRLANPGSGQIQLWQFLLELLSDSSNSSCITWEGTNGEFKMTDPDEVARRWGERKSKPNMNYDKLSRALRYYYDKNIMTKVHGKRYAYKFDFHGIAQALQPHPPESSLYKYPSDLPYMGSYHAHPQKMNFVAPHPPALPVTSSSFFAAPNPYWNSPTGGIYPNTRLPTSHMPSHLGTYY
Method in brief: as §1

[5] = target: ELF1 (Homo sapiens, UniProt P32519 1-619)
ELF1, sequence (P32519 whole entry): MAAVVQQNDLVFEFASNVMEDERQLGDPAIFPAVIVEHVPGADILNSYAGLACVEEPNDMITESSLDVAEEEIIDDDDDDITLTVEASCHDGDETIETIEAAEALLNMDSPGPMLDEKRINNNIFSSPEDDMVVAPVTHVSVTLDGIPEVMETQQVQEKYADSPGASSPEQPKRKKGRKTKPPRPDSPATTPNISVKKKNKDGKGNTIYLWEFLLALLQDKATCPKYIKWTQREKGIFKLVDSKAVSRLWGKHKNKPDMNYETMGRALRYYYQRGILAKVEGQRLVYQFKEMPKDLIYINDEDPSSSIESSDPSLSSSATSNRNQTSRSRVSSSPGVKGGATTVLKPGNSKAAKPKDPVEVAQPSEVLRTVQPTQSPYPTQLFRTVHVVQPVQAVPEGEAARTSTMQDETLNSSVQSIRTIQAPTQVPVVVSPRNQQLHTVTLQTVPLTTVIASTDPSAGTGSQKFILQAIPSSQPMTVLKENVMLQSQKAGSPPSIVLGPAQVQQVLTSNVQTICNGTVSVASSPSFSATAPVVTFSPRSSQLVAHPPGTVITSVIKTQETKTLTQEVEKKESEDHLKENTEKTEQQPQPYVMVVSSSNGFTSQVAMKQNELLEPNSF
Method in brief: as §1

[6] = target: T5, EHF (Homo sapiens, UniProt Q9NZC4 1-300)
T5 sequence: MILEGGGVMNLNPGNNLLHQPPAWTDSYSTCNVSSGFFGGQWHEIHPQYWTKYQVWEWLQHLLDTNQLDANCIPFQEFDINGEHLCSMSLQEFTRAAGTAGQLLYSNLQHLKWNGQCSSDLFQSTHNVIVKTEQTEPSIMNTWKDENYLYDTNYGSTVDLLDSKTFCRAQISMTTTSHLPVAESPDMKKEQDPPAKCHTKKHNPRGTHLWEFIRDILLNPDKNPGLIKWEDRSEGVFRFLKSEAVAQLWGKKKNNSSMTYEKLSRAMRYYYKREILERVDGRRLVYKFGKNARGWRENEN
Method in brief: as §1

[7] = target: SPI1 (Homo sapiens, UniProt P17947 1-270)
Method in brief: as §1

[8] = target: SPIB (Homo sapiens, UniProt Q01892 1-262)
SPIB, sequence (Q01892 whole entry): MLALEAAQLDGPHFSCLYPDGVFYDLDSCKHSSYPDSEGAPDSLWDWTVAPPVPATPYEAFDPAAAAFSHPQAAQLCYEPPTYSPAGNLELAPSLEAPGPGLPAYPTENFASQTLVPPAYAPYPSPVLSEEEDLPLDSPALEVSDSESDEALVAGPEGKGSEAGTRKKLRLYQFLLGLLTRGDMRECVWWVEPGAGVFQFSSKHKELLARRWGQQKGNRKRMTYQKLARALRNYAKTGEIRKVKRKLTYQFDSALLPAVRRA
Method in brief: as §1

[9] = target: T6, ELK3 (Homo sapiens, UniProt P41970 1-407)
T6 sequence: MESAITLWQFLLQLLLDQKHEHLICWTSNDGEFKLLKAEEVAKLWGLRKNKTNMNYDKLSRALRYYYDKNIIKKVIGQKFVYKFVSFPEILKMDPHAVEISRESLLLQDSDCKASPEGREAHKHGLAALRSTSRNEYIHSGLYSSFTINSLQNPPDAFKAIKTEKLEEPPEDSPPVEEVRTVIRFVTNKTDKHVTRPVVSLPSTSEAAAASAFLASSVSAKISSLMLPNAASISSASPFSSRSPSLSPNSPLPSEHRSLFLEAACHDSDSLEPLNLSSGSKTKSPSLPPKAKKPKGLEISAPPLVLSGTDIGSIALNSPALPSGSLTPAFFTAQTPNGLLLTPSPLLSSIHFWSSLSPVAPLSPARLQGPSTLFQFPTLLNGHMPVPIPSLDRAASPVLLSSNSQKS
Method in brief: as §1

[10] = target: T7, FEV (Homo sapiens, UniProt Q99581 1-238)
T7 sequence: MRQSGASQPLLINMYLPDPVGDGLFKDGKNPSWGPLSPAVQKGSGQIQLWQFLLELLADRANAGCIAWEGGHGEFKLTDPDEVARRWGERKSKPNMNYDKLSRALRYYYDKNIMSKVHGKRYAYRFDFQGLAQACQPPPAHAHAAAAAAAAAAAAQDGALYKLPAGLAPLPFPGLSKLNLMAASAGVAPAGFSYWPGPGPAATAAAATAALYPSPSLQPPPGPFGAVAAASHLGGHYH
Method in brief: as §1

[11] = target: ETV5 (Homo sapiens, UniProt P41161 1-510)
ETV5, sequence (P41161 whole entry): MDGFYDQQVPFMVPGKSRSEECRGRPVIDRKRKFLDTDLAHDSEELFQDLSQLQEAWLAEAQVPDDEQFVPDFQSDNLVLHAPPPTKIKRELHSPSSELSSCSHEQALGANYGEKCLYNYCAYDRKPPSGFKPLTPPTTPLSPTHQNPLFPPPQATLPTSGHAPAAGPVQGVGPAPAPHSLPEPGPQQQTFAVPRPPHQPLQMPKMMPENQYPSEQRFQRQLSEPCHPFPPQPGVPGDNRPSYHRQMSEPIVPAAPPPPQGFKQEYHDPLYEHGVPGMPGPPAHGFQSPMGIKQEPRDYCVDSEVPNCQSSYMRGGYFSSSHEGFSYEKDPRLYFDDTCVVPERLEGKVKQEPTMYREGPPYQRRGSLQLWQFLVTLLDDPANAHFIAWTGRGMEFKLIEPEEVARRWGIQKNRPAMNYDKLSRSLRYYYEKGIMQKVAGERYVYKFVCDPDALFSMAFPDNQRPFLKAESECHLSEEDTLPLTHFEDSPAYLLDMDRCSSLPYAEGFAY
Method in brief: as §1

[12] = target: T8, SPIC (Homo sapiens, UniProt Q8N5J4 1-248)
T8 sequence: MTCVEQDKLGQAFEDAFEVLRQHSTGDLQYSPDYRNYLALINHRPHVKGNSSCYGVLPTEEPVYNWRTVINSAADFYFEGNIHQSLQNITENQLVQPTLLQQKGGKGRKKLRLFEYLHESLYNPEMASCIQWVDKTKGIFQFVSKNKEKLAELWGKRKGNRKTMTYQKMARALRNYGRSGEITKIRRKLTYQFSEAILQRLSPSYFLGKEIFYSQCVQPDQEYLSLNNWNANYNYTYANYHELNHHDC
Method in brief: as §1

[13] = target: ELF4 (Homo sapiens, UniProt Q99607 1-663)
ELF4, sequence (Q99607 whole entry): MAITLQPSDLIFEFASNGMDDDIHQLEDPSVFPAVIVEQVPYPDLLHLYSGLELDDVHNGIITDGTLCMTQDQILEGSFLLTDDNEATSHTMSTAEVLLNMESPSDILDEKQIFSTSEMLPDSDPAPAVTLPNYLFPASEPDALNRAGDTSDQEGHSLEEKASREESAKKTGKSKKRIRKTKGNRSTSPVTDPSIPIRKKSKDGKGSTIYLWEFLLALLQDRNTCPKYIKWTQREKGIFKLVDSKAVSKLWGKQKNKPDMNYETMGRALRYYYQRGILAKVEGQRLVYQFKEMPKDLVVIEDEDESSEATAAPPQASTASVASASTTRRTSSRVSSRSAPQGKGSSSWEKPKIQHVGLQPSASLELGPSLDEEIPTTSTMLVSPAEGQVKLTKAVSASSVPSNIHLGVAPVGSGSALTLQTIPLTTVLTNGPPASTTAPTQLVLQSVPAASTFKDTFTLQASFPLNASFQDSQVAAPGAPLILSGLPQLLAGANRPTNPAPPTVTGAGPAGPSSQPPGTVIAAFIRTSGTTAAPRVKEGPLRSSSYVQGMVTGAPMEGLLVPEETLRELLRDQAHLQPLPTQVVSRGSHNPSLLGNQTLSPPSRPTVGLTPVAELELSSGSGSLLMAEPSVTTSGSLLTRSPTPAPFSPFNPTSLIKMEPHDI
Method in brief: as §1

[14] = target: T9, ELK4 (Homo sapiens, UniProt P28324-2 1-405)
T9 sequence: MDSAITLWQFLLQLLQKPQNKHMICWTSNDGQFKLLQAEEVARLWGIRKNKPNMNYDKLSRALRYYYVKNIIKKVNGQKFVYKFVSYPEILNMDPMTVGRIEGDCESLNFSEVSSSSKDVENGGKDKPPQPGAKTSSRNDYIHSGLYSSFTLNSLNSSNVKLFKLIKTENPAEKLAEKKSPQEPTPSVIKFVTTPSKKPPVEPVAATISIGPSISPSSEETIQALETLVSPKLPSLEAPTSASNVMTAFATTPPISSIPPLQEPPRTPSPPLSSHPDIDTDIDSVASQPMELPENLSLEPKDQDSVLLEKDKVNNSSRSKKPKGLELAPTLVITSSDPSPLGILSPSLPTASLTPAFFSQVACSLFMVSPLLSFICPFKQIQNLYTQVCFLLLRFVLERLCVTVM
Method in brief: as §1

[15] = target: T10, ETV2 (Homo sapiens, UniProt O00321 1-342)
T10 sequence: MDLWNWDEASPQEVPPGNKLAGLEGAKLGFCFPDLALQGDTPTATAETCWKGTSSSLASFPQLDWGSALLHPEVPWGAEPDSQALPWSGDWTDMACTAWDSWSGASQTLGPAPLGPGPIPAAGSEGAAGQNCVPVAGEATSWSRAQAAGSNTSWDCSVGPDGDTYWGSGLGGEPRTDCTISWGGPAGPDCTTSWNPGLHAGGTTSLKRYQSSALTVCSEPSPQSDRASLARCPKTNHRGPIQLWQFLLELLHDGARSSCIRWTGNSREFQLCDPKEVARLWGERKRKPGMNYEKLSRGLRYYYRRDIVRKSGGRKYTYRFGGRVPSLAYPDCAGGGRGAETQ
Method in brief: as §1

[16] = target: T11, ELF3 (Homo sapiens, UniProt P78545 1-371)
T11 sequence: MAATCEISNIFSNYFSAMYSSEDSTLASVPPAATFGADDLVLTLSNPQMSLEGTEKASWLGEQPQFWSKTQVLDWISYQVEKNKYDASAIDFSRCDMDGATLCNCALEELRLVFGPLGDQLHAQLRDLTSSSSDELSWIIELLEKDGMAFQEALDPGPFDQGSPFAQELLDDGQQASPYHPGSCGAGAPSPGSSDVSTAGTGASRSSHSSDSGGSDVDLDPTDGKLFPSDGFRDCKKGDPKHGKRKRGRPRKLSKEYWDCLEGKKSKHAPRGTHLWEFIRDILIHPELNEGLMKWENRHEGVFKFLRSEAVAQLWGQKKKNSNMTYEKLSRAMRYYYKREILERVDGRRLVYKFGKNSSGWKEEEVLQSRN
Method in brief: as §1

[17] = target: ETV1 (Homo sapiens, UniProt P50549 1-477)
ETV1, sequence (P50549 whole entry): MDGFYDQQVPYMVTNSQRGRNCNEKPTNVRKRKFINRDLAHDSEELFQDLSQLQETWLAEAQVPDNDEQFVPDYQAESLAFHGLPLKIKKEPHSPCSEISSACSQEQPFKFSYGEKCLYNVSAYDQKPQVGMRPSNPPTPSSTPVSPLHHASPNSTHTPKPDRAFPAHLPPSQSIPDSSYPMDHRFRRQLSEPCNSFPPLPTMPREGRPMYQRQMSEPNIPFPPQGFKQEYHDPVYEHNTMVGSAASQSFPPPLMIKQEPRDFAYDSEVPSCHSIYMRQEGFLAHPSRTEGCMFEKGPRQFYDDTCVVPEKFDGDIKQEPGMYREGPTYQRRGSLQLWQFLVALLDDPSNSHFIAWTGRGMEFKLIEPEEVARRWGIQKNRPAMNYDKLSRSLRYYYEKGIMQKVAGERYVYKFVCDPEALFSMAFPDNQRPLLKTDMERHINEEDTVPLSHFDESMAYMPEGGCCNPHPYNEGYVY
Method in brief: as §1

| Sequence | binding signal [1] | binding signal [2] | binding signal [3] | binding signal [4] | binding signal [5] | binding signal [6] | binding signal [7] | binding signal [8] | binding signal [9] | binding signal [10] | binding signal [11] | binding signal [12] | binding signal [13] | binding signal [14] | binding signal [15] | binding signal [16] | binding signal [17] |
| --- | --- | --- | --- | --- | --- | --- | --- | --- | --- | --- | --- | --- | --- | --- | --- | --- | --- |
| TGAACC | 1.17 fold enrichment (6-mer frequency, TF over GST control) | 1.25 fold enrichment (6-mer frequency, TF over GST control) | 1.17 fold enrichment (6-mer frequency, TF over GST control) | 1.1 fold enrichment (6-mer frequency, TF over GST control) | 1.15 fold enrichment (6-mer frequency, TF over GST control) | 1.16 fold enrichment (6-mer frequency, TF over GST control) | 1.15 fold enrichment (6-mer frequency, TF over GST control) | 1.15 fold enrichment (6-mer frequency, TF over GST control) | 1.12 fold enrichment (6-mer frequency, TF over GST control) | 1.12 fold enrichment (6-mer frequency, TF over GST control) | 1.21 fold enrichment (6-mer frequency, TF over GST control) | 1.1 fold enrichment (6-mer frequency, TF over GST control) | 1.15 fold enrichment (6-mer frequency, TF over GST control) | 1.19 fold enrichment (6-mer frequency, TF over GST control) | 1.01 fold enrichment (6-mer frequency, TF over GST control) | 1.12 fold enrichment (6-mer frequency, TF over GST control) | 1.2 fold enrichment (6-mer frequency, TF over GST control) |
| TGCATG | 1.12 fold enrichment (6-mer frequency, TF over GST control) | 1.09 fold enrichment (6-mer frequency, TF over GST control) | 1.13 fold enrichment (6-mer frequency, TF over GST control) | 1.13 fold enrichment (6-mer frequency, TF over GST control) | 1.15 fold enrichment (6-mer frequency, TF over GST control) | 1.15 fold enrichment (6-mer frequency, TF over GST control) | 1.02 fold enrichment (6-mer frequency, TF over GST control) | 1.14 fold enrichment (6-mer frequency, TF over GST control) | 1.14 fold enrichment (6-mer frequency, TF over GST control) | 1.04 fold enrichment (6-mer frequency, TF over GST control) | 1.15 fold enrichment (6-mer frequency, TF over GST control) | 1.27 fold enrichment (6-mer frequency, TF over GST control) | 1.08 fold enrichment (6-mer frequency, TF over GST control) | 1.05 fold enrichment (6-mer frequency, TF over GST control) | 1.08 fold enrichment (6-mer frequency, TF over GST control) | 1.02 fold enrichment (6-mer frequency, TF over GST control) | 1.06 fold enrichment (6-mer frequency, TF over GST control) |
